Compounds with a hit are over-represented: about 3.4% of the library has one in this group of screens.
ADAM10 inh: inhibits human ADAM10; O14672; recombinant ADAM10, EDANS/DABCYL FRET peptide cleavage, 3 h; inhibition, % at 7 µM; 0.62% of 370,000 active; AID 720582;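 active = inhibition above a per-campaign cutoff equal to the mean of compounds falling between control-based bounds plus 3 SD, cut at about 20% in these data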;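 note: 0% = DMSO wells while the 100% control is not disclosed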
PLC-gamma1 inh: blocks human PLC-gamma1 enzyme activity; purified PLC-gamma1, fluorogenic substrate, fluorescence; P19174; 0.84% of 370,000 active; inhibition, % at 12.2 µM; in the data active = inhibition above about 9.5%
ADAM17 inh: ADAM17 inhibition, QFRET primary screen. 0.83% of 370,000 active. inhibition, % at 6.95 µM. AID 720648. recombinant ADAM17, EDANS/DABCYL FRET peptide cleavage;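 active = inhibition above the mean of compounds lying between control limits plus 3 SD, set per campaign, cut at about 8.5% in these data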;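 note: 0% = DMSO-only wells as the low control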
HGIII-sPLA2 inh: Blocks human group III sPLA2 activity; Q9NZ20; 0.56% of 370,000 active; inhibition, % at 12.2 µM; QFRET BODIPY PC-A2 liposome hydrolysis, fluorescence;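 active = inhibition above mean plus 3 SD of compounds lying within the high and low control bounds, cut at about 19% in these data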;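 note: 0% = median of test compound wells and 100% = no enzyme DMSO wells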
PLC-beta3 inh: inhibitors of human phospholipase C beta3; inhibition, % at 12.2 µM; Purified PLC-beta3, fluorogenic substrate, fluorescence; AID 720704; Q01970; 0.18% of 370,000 active; in the data active = inhibition above about 11%;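 note: 0% = median of compound wells on plate and 100% = full blocker control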
KLK7 zymogen act: activates the human kallikrein-7 zymogen; P49862; purified proKLK7, EDANS-DABCYL substrate fluorescence; 100% is mature enzyme control, 0% vehicle; activation, % at 7 µM; 0.9% of 370,000 active;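 active = activation above the mean of all tested compounds plus 3 SD, computed per campaign excluding outliers beyond control limits, cut at about 13% in these data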
ADAM10 confirm: confirmation of inhibitors of human ADAM10; AID 743208; shares compounds with ADAM10 inh; 1% of 2,100 active; ADAM10 QFRET peptide cleavage, EDANS fluorescence; inhibition, % at 6.95 µM;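 active = inhibition above about 20% chosen separately for each screening run, limit read from the data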;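 note: 0% = DMSO wells and 100% = marimastat wells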
ADAM17 ctr: ADAM17 inhibition, counter-screen for ADAM10 exosite hits; ADAM17 QFRET peptide cleavage, EDANS fluorescence; 0.5% of 2,100 active; AID 743214; shares compounds with ADAM10 inh; inhibition, % at 6.95 µM;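 active = mean triplicate inhibition above the solvent-only control wells' mean plus 3 SD, cut at about 12% in these data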;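 note: 0% = DMSO wells and 100% = marimastat wells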
* hit, by the source's call; i = inactive; / = no result given.

SMILES	ADAM10 inh	PLC-gamma1 inh	ADAM17 inh	HGIII-sPLA2 inh	PLC-beta3 inh	KLK7 zymogen act	ADAM10 confirm	ADAM17 ctr
COc1cccc(NC(=S)NC(Cc2ccccc2)c2ccccc2)c1 (stereo not given)	20.5*	0.9	7.4	-16.2	4.8	0.6	6.0	1.5
O=C(COC(=O)/C=C/c1ccccc1)Nc1ccccc1Br	-4.3	-1.1	-1.8	3.9	1.9	-0.6	/	/
CCOC(=O)c1c(CN2CCN(c3ccccc3)CC2)oc2cc(Br)c(O)cc12	20.8*	3.0	6.7	-32.6	-6.9	0.7	5.1	1.6
Cc1coc2c(C)c3oc(=O)c(CC(=O)N[C@@H](CC(C)C)C(=O)O)c(C)c3cc12	-152.1	-179.2	-58.9	-6.8	-254.7	8.6	/	/
Cn1cccc1C(=O)N1CCN(S(=O)(=O)c2ccc(Br)s2)CC1	-3.2	1.0	0.4	-12.2	0.9	0.6	/	/
O=S1(=O)CCN(Cc2ccc(Cl)c(Cl)c2)CC1	-3.2	-5.1	-3.4	0.3	1.4	-0.2	/	/
COc1ccc(C(=O)/C=C/c2ccccc2C(F)(F)F)cc1	19.9*	5.5	5.7	-4.7	0.0	0.4	2.4	0.0
O=C(NCCc1nc2ccccc2[nH]1)/C(=C/c1ccc2c(c1)OCO2)NC(=O)c1ccc(Cl)cc1Cl	22.0*	2.0	2.7	-42.1	0.1	-2.5	32.2*	5.5
c1cc2ccn(CC3CC3)c2cc1-c1ccc2ccn(CC3CC3)c2c1	-99.7	-111.8	-32.3	7.7	-165.5	-1.5	/	/
Cc1ccc(OCc2nnc(SCC(=O)c3ccc(-c4ccccc4)cc3)n2Cc2ccco2)cc1	-7.6	-7.3	-3.4	-10.0	-13.4	-1.1	/	/
COc1cccc(C(C)(O)c2nc(-c3ccc(C)c(C)c3)cs2)c1 (stereo not given)	20.6*	-3.4	8.0	-21.8	1.2	0.0	7.9	1.9
O=C(c1ccco1)N1CCC(Oc2cccnc2)CC1	1.0	1.4	-1.7	0.0	-0.3	-0.1	/	/
C=CCc1cccc(CNc2nc3ccccc3n2CC)c1O	20.0*	0.5	5.4	7.6	-0.2	-0.2	3.2	1.1
O=C(C1CCCN(S(=O)(=O)c2ccc(Br)s2)C1)N1CCN(Cc2ccccc2)CC1 (stereo not given)	-1.9	-1.3	1.0	-11.7	-2.1	1.3	/	/
Cc1ccc(-c2nc3ccc([N+](=O)[O-])cc3[nH]2)cc1	6.4	1.1	-0.1	-7.8	-7.5	0.0	/	/
Cc1cccc(NC(=O)CCCN=C2NS(=O)(=O)c3ccccc32)c1C	55.7*	-0.1	-5.2	-4.4	-1.5	0.1	-0.4	-0.6
O=C(C(=O)N1CCC(CNS(=O)(=O)c2ccc(F)cc2)CC1)c1cccs1	-10.4	2.3	-4.5	12.4	-1.4	0.4	/	/
COc1ccc(CNC(=O)OC2CC3CC2[C@H]2CCCCN2C3)cc1 (stereo not given in full)	-1.9	-0.8	-1.5	0.8	-1.8	0.0	/	/
S=c1[nH]nc(COc2ccccc2)n1/N=C/C(Cl)=C/c1ccccc1	19.9*	4.1	5.0	-11.0	0.5	-0.6	2.7	1.1
N#Cc1c(-c2ccc(F)cc2)c2c([nH]c1=O)-c1ccccc1OC2	i	-250.8	i	2.0	-265.6	11.7	/	/
CC(C)CC1C(=O)N(Cc2cn(CC3CCCCC3)nn2)CCS(=O)(=O)N1Cc1ccc(-c2cccc(CO)c2)cc1 (stereo not given)	24.6*	-0.3	7.0	-44.3	3.4	0.0	2.8	2.2
Nc1[nH]c(C(=O)c2ccccc2)c(-c2ccccc2[N+](=O)[O-])c1C(=O)NCCc1c[nH]c2ccccc12	25.0*	-7.2	12.2*	-33.9	-8.8	0.4	3.5	1.8
COc1ccccc1-n1cc(-c2ccc([N+](=O)[O-])cc2)[nH]c1=S	27.0*	-3.1	7.7	9.2	-8.9	0.0	2.6	0.6
CC(C)(C)C(=O)O[C@@H]1CCC[C@@]2(C(=O)N(Cc3ccccc3)c3ccccc32)[C@H]1NC(=O)CCc1ccccc1	12.8	0.9	7.0	-10.7	5.9	0.5	/	/

Bioassay records: PubChem BioAssay, The Scripps Research Institute Molecular Screening Center
